Data on 16 sequences can be found in article PMC8384837, “Expanding the binding specificity for RNA recognition by a PUF domain”.

Where a chain is given by its changes, count along the chain named.

Experiment in all cases: yeast three-hybrid, YBZ-1, SC-Leu-His + 0.5 mM 3-AT, 4 days
Common to all, as to settings: tags: N-Gal4 AD-HA kept; label: inside an RPR1-promoter hybrid RNA with tandem MS2 sites; ssRNA

The target in one experiment is T1, PUM1 PUF domain R6-GLR (Homo sapiens, UniProt Q14671 828-1176, N1043G;Y1044L;Q1047R).
T1 sequence: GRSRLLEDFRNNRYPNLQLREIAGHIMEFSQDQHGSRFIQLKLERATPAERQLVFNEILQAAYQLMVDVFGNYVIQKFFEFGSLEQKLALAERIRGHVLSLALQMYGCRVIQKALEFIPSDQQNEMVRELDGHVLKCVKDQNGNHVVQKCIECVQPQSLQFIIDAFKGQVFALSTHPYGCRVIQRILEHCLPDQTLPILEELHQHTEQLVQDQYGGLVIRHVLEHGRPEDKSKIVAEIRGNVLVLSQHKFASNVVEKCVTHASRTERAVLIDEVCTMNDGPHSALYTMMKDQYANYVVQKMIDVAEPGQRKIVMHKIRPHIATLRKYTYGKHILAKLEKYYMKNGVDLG
Put shortly:
(§1)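 Pumilio-1 PUF domain libraries, randomized at the three base-contacting residues of each repeat, were co-expressed with matching RNA elements from a centromeric plasmid in strain YBZ-1, which carries a LexA–MS2 coat fusion and a HIS3 reporter. Transformants grew for four days on SC-Leu (input) or on SC-Leu-His + 0.5 mM 3-AT (selection), and the repeat regions were PCR-amplified and Illumina-sequenced. The interaction score is the log change in variant frequency from input to selection. That logarithm is base 2, with a pseudocount of 1 where a variant was absent.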

A further experiment concerns the target PUM1 PUF domain R5-KRG (Homo sapiens, UniProt Q14671 828-1176, C1007K;Q1011G). The essentials:
as §1

The target of the next experiment is PUM1 PUF domain R5-GKE (Homo sapiens, UniProt Q14671 828-1176, C1007G;R1008K;Q1011E). The essentials: as §1
A further experiment addresses PUM1 PUF domain R5-SRR (Homo sapiens, UniProt Q14671 828-1176, C1007S;Q1011R). The essentials:
as §1

In another experiment the target is PUM1 PUF domain R7-LFG (Homo sapiens, UniProt Q14671 828-1176, S1079L;N1080F;E1083G). The essentials: as §1
Another experiment concerns the target PUM1 PUF domain R1-KLV (Homo sapiens, UniProt Q14671 828-1176, S863K;R864L;Q867V). Put shortly: as §1
For the next experiment, the target named is PUM1 PUF domain R5-SMG (Homo sapiens, UniProt Q14671 828-1176, C1007S;R1008M;Q1011G). The essentials:
as §1

The target of another experiment is PUM1 PUF domain R5-DYF (Homo sapiens, UniProt Q14671 828-1176, C1007D;R1008Y;Q1011F). The essentials: as §1
Another experiment has as its target PUM1 PUF domain R7-KPI (Homo sapiens, UniProt Q14671 828-1176, S1079K;N1080P;E1083I). The essentials: as §1
The target in a further experiment is PUM1 PUF domain R7-EPA (Homo sapiens, UniProt Q14671 828-1176, S1079E;N1080P;E1083A). Put shortly:
as §1

The target in another experiment is PUM1 PUF domain R5-AGD (Homo sapiens, UniProt Q14671 828-1176, C1007A;R1008G;Q1011D). Put shortly:
as §1

The target in the next experiment is PUM1 PUF domain R8-VRR (Homo sapiens, UniProt Q14671 828-1176, N1122V;Y1123R;Q1126R). The essentials: as §1
The target in the next experiment is PUM1 PUF domain R4-WSY (Homo sapiens, UniProt Q14671 828-1176, N971W;H972S;Q975Y). Put shortly: as §1
A further experiment concerns the target PUM1 PUF domain R4-DWC (Homo sapiens, UniProt Q14671 828-1176, N971D;H972W;Q975C). Put shortly: as §1
For another experiment, the target named is T2, PUM1 PUF domain R6-CWS (Homo sapiens, UniProt Q14671 828-1176, N1043C;Y1044W;Q1047S).
T2 sequence: T1 sequence with G216C, L217W, R220S
The essentials:
as §1

A further experiment addresses T3, PUM1 PUF domain R6-RFS (Homo sapiens, UniProt Q14671 828-1176, N1043R;Y1044F;Q1047S).
T3 sequence: T1 sequence with G216R, L217F, R220S
Put shortly: as §1

The next experiment addresses PUM1 PUF domain R1-KRR (Homo sapiens, UniProt Q14671 828-1176, S863K;Q867R). The essentials:
as §1

The target of the next experiment is PUM1 PUF domain R3-RGG (Homo sapiens, UniProt Q14671 828-1176, C935R;R936G;Q939G). Put shortly:
as §1

Another experiment has as its target T4, PUM1 PUF domain R6-TFE (Homo sapiens, UniProt Q14671 828-1176, N1043T;Y1044F;Q1047E).
T4 sequence: T1 sequence with G216T, L217F, R220E
Put shortly:
as §1

The next experiment concerns the target T5, PUM1 PUF domain R6-VFY (Homo sapiens, UniProt Q14671 828-1176, N1043V;Y1044F;Q1047Y).
T5 sequence: T1 sequence with G216V, L217F, R220Y
The essentials: as §1

Turning to “GGCUAGAACUAGUGGAUCCCCCGGCGCCCGGCGGCUCGAGCCCGGGUAAGUGCAAAUAGUCUGCAUGCCGCCGGGCGCCAUGCCUGCAGGUCGACUCUAGAAAACAUG”, the binding signal with PUM1 PUF domain R6-GLR was 3.46 log2 enrichment (interaction score).

Regarding “GGCUAGAACUAGUGGAUCCCCCGGCGCCCGGCGGCUCGAGCCCGGGUAAGUGUCAAUAGUCUGCAUGCCGCCGGGCGCCAUGCCUGCAGGUCGACUCUAGAAAACAUG”, the binding signal is 3.68 log2 enrichment (interaction score) in the experiment with PUM1 PUF domain R5-KRG, 1.37 log2 enrichment (interaction score) in the experiment with PUM1 PUF domain R5-GKE and 4.23 log2 enrichment (interaction score) in the experiment with PUM1 PUF domain R5-SRR.

With “GGCUAGAACUAGUGGAUCCCCCGGCGCCCGGCGGCUCGAGCCCGGGUAAGUUUAAAUAGUCUGCAUGCCGCCGGGCGCCAUGCCUGCAGGUCGACUCUAGAAAACAUG”, in the experiment with PUM1 PUF domain R7-LFG, the binding signal is 4.82 log2 enrichment (interaction score).

As to “GGCUAGAACUAGUGGAUCCCCCGGCGCCCGGCGGCUCGAGCCCGGGUAAGUGUAAAUGGUCUGCAUGCCGCCGGGCGCCAUGCCUGCAGGUCGACUCUAGAAAACAUG”, in the experiment with PUM1 PUF domain R1-KLV, the binding signal is 3.18 log2 enrichment (interaction score).

Regarding “GGCUAGAACUAGUGGAUCCCCCGGCGCCCGGCGGCUCGAGCCCGGGUAAGUGUUAAUAGUCUGCAUGCCGCCGGGCGCCAUGCCUGCAGGUCGACUCUAGAAAACAUG”, the binding signal in the experiment with PUM1 PUF domain R5-KRG is 4.3 log2 enrichment (interaction score); in the experiment with PUM1 PUF domain R5-GKE, 2.85 log2 enrichment (interaction score); with PUM1 PUF domain R5-SMG, 0.67 log2 enrichment (interaction score); in the experiment with PUM1 PUF domain R5-DYF it was 4.44 log2 enrichment (interaction score).

Turning to “GGCUAGAACUAGUGGAUCCCCCGGCGCCCGGCGGCUCGAGCCCGGGUAAGUCUAAAUAGUCUGCAUGCCGCCGGGCGCCAUGCCUGCAGGUCGACUCUAGAAAACAUG”, the binding signal with PUM1 PUF domain R7-KPI was 3.61 log2 enrichment (interaction score); in the experiment with PUM1 PUF domain R7-LFG, 3.01 log2 enrichment (interaction score); with PUM1 PUF domain R7-EPA, 4.81 log2 enrichment (interaction score).

For “GGCUAGAACUAGUGGAUCCCCCGGCGCCCGGCGGCUCGAGCCCGGGUAAGUGUGAAUAGUCUGCAUGCCGCCGGGCGCCAUGCCUGCAGGUCGACUCUAGAAAACAUG”, the binding signal is 3.87 log2 enrichment (interaction score) with PUM1 PUF domain R5-AGD, 4.81 log2 enrichment (interaction score) with PUM1 PUF domain R5-GKE and 2.11 log2 enrichment (interaction score) in the experiment with PUM1 PUF domain R5-SMG.

Consider “GGCUAGAACUAGUGGAUCCCCCGGCGCCCGGCGGCUCGAGCCCGGGUAAGCGUAAAUAGUCUGCAUGCCGCCGGGCGCCAUGCCUGCAGGUCGACUCUAGAAAACAUG”, for which the binding signal with PUM1 PUF domain R8-VRR is 2.81 log2 enrichment (interaction score).

On to “GGCUAGAACUAGUGGAUCCCCCGGCGCCCGGCGGCUCGAGCCCGGGUAAGUGUAAAUAGUCUGCAUGCCGCCGGGCGCCAUGCCUGCAGGUCGACUCUAGAAAACAUG”, for which the binding signal with PUM1 PUF domain R5-AGD is 1.82 log2 enrichment (interaction score); with PUM1 PUF domain R4-WSY it was 2.29 log2 enrichment (interaction score); in the experiment with PUM1 PUF domain R5-KRG, 1.97 log2 enrichment (interaction score); with PUM1 PUF domain R4-DWC it was 2.81 log2 enrichment (interaction score); with PUM1 PUF domain R6-CWS, 3.77 log2 enrichment (interaction score); with PUM1 PUF domain R6-RFS, 4.37 log2 enrichment (interaction score). Further, in the experiment with PUM1 PUF domain R8-VRR, the binding signal is 1.71 log2 enrichment (interaction score).

With “GGCUAGAACUAGUGGAUCCCCCGGCGCCCGGCGGCUCGAGCCCGGGUAAGUGUAAAUUGUCUGCAUGCCGCCGGGCGCCAUGCCUGCAGGUCGACUCUAGAAAACAUG”, the binding signal in the experiment with PUM1 PUF domain R1-KRR was 5.9 log2 enrichment (interaction score); in the experiment with PUM1 PUF domain R1-KLV, 4.79 log2 enrichment (interaction score).

As for “GGCUAGAACUAGUGGAUCCCCCGGCGCCCGGCGGCUCGAGCCCGGGUAAGUGUAAUUAGUCUGCAUGCCGCCGGGCGCCAUGCCUGCAGGUCGACUCUAGAAAACAUG”, the binding signal with PUM1 PUF domain R3-RGG was 2.13 log2 enrichment (interaction score).

Regarding “GGCUAGAACUAGUGGAUCCCCCGGCGCCCGGCGGCUCGAGCCCGGGUAAGUGUACAUAGUCUGCAUGCCGCCGGGCGCCAUGCCUGCAGGUCGACUCUAGAAAACAUG”, in the experiment with PUM1 PUF domain R4-DWC, the binding signal was 2.72 log2 enrichment (interaction score).

Consider “GGCUAGAACUAGUGGAUCCCCCGGCGCCCGGCGGCUCGAGCCCGGGUAAGUGUAUAUAGUCUGCAUGCCGCCGGGCGCCAUGCCUGCAGGUCGACUCUAGAAAACAUG”, for which the binding signal with PUM1 PUF domain R4-WSY was 3.41 log2 enrichment (interaction score); in the experiment with PUM1 PUF domain R4-DWC, 2.64 log2 enrichment (interaction score).

On to “GGCUAGAACUAGUGGAUCCCCCGGCGCCCGGCGGCUCGAGCCCGGGUAAGUGUAAAUCGUCUGCAUGCCGCCGGGCGCCAUGCCUGCAGGUCGACUCUAGAAAACAUG”, for which the results for the binding signal with PUM1 PUF domain R1-KRR and with PUM1 PUF domain R1-KLV were 5.65 log2 enrichment (interaction score) and 3.95 log2 enrichment (interaction score), respectively.

For the sequence “GGCUAGAACUAGUGGAUCCCCCGGCGCCCGGCGGCUCGAGCCCGGGUAAGUGGAAAUAGUCUGCAUGCCGCCGGGCGCCAUGCCUGCAGGUCGACUCUAGAAAACAUG”, the binding signal with PUM1 PUF domain R6-TFE was 3.07 log2 enrichment (interaction score).

Take “GGCUAGAACUAGUGGAUCCCCCGGCGCCCGGCGGCUCGAGCCCGGGUAAGUGAAAAUAGUCUGCAUGCCGCCGGGCGCCAUGCCUGCAGGUCGACUCUAGAAAACAUG”: the binding signal with PUM1 PUF domain R6-CWS is 5.26 log2 enrichment (interaction score); with PUM1 PUF domain R6-VFY it was 6.28 log2 enrichment (interaction score).
